A3A deaminase = blocks human APOBEC3A ssDNA deamination | recombinant A3A, FAM/TAMRA ssDNA deamination fluorescence | inhibition, % at 20 µM | 0.41% of 330,000 active;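 active = at least 40% inhibition at 20 µM here, with at most 30% in a related deaminase screen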
Target sequence (P31941 whole entry, looked up): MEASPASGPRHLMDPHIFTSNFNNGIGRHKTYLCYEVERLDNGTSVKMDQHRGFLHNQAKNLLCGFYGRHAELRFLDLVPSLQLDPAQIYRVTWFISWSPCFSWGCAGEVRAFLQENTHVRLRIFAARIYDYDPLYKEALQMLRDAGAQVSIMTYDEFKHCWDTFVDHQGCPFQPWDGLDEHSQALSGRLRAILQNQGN
APOBEC3G inh = blocks human APOBEC3G single-stranded DNA deamination; Q9HC16; recombinant A3G, ssDNA deamination FAM/TAMRA fluorescence; inhibition, % at 20 µM; 0.28% of 330,000 active; AID 493012;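 active = inhibition of at least 40% at 20 µM, with no more than 30% in the related APOBEC3A deaminase screen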
Target sequence (Q9HC16 whole entry, looked up): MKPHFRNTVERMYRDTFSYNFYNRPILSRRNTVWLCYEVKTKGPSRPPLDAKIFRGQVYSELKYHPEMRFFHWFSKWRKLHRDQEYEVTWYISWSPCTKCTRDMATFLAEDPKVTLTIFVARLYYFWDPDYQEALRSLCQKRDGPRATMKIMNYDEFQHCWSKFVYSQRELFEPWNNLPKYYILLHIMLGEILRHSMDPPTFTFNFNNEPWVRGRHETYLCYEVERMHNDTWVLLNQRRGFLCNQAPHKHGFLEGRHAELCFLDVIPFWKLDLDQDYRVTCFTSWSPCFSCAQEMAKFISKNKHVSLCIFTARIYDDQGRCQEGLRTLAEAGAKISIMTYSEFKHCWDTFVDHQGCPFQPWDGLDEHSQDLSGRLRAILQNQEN
HGIII-sPLA2 inh = Inhibits HGIII-sPLA2 liposome hydrolysis, primary screen. Q9NZ20. QFRET BODIPY PC-A2 liposome hydrolysis, fluorescence. inhibition, % at 12.2 µM. 0.56% of 370,000 active. AID 743126;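 active = inhibition above mean plus 3 SD of compounds lying within the high and low control bounds, cut at about 19% in these data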
NALP1 yeast inh = blocks the NALP1 inflammasome reconstituted in yeast | S. cerevisiae NALP1/ASC/caspase-1 growth, X-gal OD620, 72 h | AID 2071 | inhibition, % at 10 µM | 0.61% of 280,000 active; in the data active = inhibition mostly above about 24%, no sharp cut-off; inactive = mostly below about 32%
Fh CTSL1 inh = counter-screen for PFM18AAP inhibitors: inhibitors of F. hepatica cathepsin L1; recombinant F. hepatica cathepsin L1, Z-Leu-Arg-MCA fluorescence; inhibition, % at 5.96 µM; 0.49% of 300,000 active; AID 1906;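 active = inhibition above the mean of all tested compounds plus 3 SD, set per screening campaign, cut at about 17% in these data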
Hits are given with their value; – = inactive; · = not tested or not shown. The list is not random: actives were taken first. Their share in the collection is about 2%.

SMILES | A3A deaminase | APOBEC3G inh | HGIII-sPLA2 inh | NALP1 yeast inh | Fh CTSL1 inh
CCOc1ccc(OCCOCCn2ccnc2)cc1 | – | – | – | – | –
COCCCOc1cc(NCc2ccccc2)c2ncn(C(C)C)c2c1 | – | – | – | · | ·
NC(N)=N/N=C(\N=Nc1ccccc1)c1cccc2cccnc12 | · | · | – | · | ·
O=C(O)c1ccc(NC(=O)c2cccc(S(=O)(=O)Nc3ccc(C(=O)O)cc3)c2)cc1 | – | – | – | – | –
CCC(=O)NC(c1ccccc1)c1nc2ccccc2[nH]1 (stereo not given) | – | – | – | 25 | –
Cc1ccc(S(=O)(=O)N(C)C)cc1NC(=O)C1CCCC1 | – | – | – | – | –
COc1cc(C(c2oc(CO)cc(=O)c2O)c2oc(CO)cc(=O)c2O)cc(OC)c1OC | – | – | – | – | 51
c1ccc(Cn2c(SCC3CCCCC3)nnc2-c2cccnc2)cc1 | · | · | – | · | ·
COc1ccccc1C(=O)NNC(=S)NC(=O)c1cccs1 | – | – | – | – | –
c1ccc(C2CCC3(CC2)CCC3NCc2cccs2)cc1 (stereo not given) | · | · | – | · | ·
COc1ccc(/C=C/c2cccc[n+]2C)c(O)c1 | – | – | – | – | –
COc1cc(CNCCCN2CCOCC2)cc(Br)c1OCC(=O)N1CCCCC1 | – | – | – | 30 | –
CC1=C(C(=O)OCC2CCCO2)C(c2ccc(F)cc2)NC(=O)N1 (stereo not given) | – | – | – | 41 | –
COc1ccc(Cn2cc(COC(=O)NCC(C)C)nn2)cc1 | · | · | – | · | ·
COc1ccc(S[C@]2(C(=O)N(C)C)CC(=O)N(c3ccccc3)[C@@H]2c2ccc(OC)cc2)cc1 | · | · | – | · | ·
CCOC(=O)COc1ccc(C(C)c2ccc(NC(=O)OC(C)(C)C)cc2)cc1 (stereo not given) | · | · | – | · | ·
COc1cccc(N2CCN(CC(=O)NCc3ccc(Cl)cc3)CC2)c1 | · | · | – | · | ·
O=C1C=CC(=O)N1CCCCCCN1C(=O)C=CC1=O | · | · | – | 111.6 | –
COc1ccc(O)c(/C=N/c2nc3ccccc3n2C)c1 | – | – | – | 33 | –
CCOC(=O)c1oc2ccccc2c1NC(=O)CCl | – | – | – | – | 32.8
N/C(CCS(=O)(=O)c1ccc(Cl)cc1)=N\OC(=O)c1ccccc1C(F)(F)F | – | – | – | – | 18.6
CCOC(=O)C(C(=O)OCC)N(C#N)c1nc(C)cc(C)n1 | – | – | – | – | 21
Cc1cccc2sc(N(CCCN(C)C)C(=O)c3sc4ccccc4c3Cl)nc12 | – | – | – | 54 | –
CN(C)CCCN(C(=O)c1cc2ccccc2oc1=O)c1nc2ccc(F)cc2s1 | – | – | – | – | –
NC(=O)C1CCN(c2ccnc(Cl)n2)CC1 | · | · | – | · | ·
SMILES | A3A deaminase | APOBEC3G inh | HGIII-sPLA2 inh | NALP1 yeast inh | Fh CTSL1 inh
CC(C)(C)c1ccc(CC(=O)N2CCC2(C)C(=O)Nc2cnc3ccccc3c2)cc1 (stereo not given) | · | · | – | · | ·
Cc1ccc(S(=O)(=O)N2CCC(c3nc4ccccc4o3)CC2)s1 | · | · | – | · | ·
C=CCN1C(=O)/C(=C\c2ccc(OC(=O)c3ccco3)c(OC)c2)SC1=S | – | – | – | 30 | –
Cc1ccc(CSc2nnc(-c3cc(-c4ccc(C)cc4)n[nH]3)n2N)cc1 | · | · | – | · | ·
COc1cccc2cc(C(=O)NCc3ccc(Cl)cc3)c(=O)oc12 | – | – | – | 37 | –
COCC1CCN(C(=O)c2cc(COc3ccc4c(c3)CCCC4)on2)C1 (stereo not given) | – | – | – | 27 | –
Cc1cccc(Cn2c(C(C)(C)C)cc3cccnc32)c1 | – | – | – | 48.2 | –
O=C(NCc1ccc2c(c1)OCO2)c1ccc(CS(=O)Cc2cccc(Cl)c2)o1 (stereo not given) | – | – | – | – | –
Fc1cccc(Cl)c1Cc1noc(/C=C/c2ccccc2)n1 | – | – | – | 28 | –
CCC1C/C(=C\c2cccnc2)C(=O)/C(=C/c2cccnc2)C1 (stereo not given) | · | · | – | 76.2 | ·
CCn1c2ccccc2c2cc(CNCc3ccc(OC)cc3OC)ccc21 | – | – | – | 23.2 | –
S=c1[nH]nc(COc2ccc(Cl)cc2)n1Cc1ccco1 | – | – | – | – | –
O=S(=O)(Nc1ccc(Br)cc1)c1cccc(NC(=S)NCCN2CCOCC2)c1 | – | – | – | – | –
CCOC(=O)C(Cc1ccc(O)cc1)NC(=O)CNC(=O)C(CC(C)C)NC(=O)OC(C)(C)C (stereo not given) | – | – | – | – | 29
COC(=O)c1ccccc1NC(=O)CSc1nc(N)cc(N)n1 | – | – | – | 32 | –
COCC(=O)N1[C@H](CO)[C@@H](c2ccc(-c3cccnc3)cc2)[C@H]1CN(C)S(=O)(=O)c1ccccc1[N+](=O)[O-] | · | · | – | · | ·
CC(CC(=O)Nc1nccs1)c1ccccc1 (stereo not given) | – | – | – | – | –
OCCCNc1ncnc2sc3c(c12)CCN(Cc1ccccc1)C3 | – | – | – | – | 32
CN(C)C(C)(C)C#CCC(c1ccccc1)c1ccccc1 | – | – | – | 64 | –
CCOC(=O)c1ccc(N2C(=O)C=CC2=O)cc1 | – | – | · | 108.2 | –
O=C(O)c1ccc(-n2nnc3ccccc32)c([N+](=O)[O-])c1 | – | – | – | – | –
C=CCNC(=S)NNC(=O)c1ccc(OCCC)cc1 | – | – | – | – | –
O=C(/C=C/Nc1ccc([N+](=O)[O-])cc1)c1ccc(Br)cc1 | – | – | – | – | 17
CSC(=NCCCN1CCOCC1)NS(=O)(=O)c1cccs1 | – | – | – | 32 | –
CCn1c(SCC(=O)Nc2cc(C)on2)nnc1-c1ccco1 | – | – | – | 39 | –
SMILES | A3A deaminase | APOBEC3G inh | HGIII-sPLA2 inh | NALP1 yeast inh | Fh CTSL1 inh
Cc1cccc2sc(N(CCN(C)C)C(=O)/C=C/c3cccs3)nc12 | – | – | – | 54 | –
Cc1nn(-c2ccccc2)c(N2CCCC2)c1/C=N/O | – | – | · | – | –
CCOC(=O)/C(C#N)=C/c1cc2cc(C)c(C)cc2nc1Cl | – | – | – | · | –
O=C(NCc1ccco1)O[C@H]1CC[C@@]23CCCN2C(=O)CCC[C@H]3C1 | · | · | – | · | ·
COCCn1c(-c2ccccc2)cnc1SCC(=O)Nc1cccc2ccccc12 | – | – | – | 74 | –
COC(=O)[C@@]12CCCCC3=C1N(CCC3)C(=O)[C@H]2CC(=O)N1CCN(C(=O)c2ccco2)CC1 | · | · | – | · | ·
CCOc1ccc(CNC2CCCCCCC2)cc1OC | – | – | – | – | –
O=C(COC(=O)c1cc2ccccc2oc1=O)Nc1ccc(F)cc1F | – | – | – | – | 30.6

Bioassay records as filed in PubChem.
